A selection: hits, their analogues and other compounds. The true share with any hit is near 2.8%.
Giardia kill = Small Molecules that selectively kill Giardia lamblia: qHTS; Giardia lamblia trophozoite viability; activity change, % at 7.66 µM, hits read low; 340,000 compounds, 0.15% hits; in the data active means activity change below about -80%; inconclusive means between about -30% and that limit;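 further: parasites exposed to compound for two days anaerobically before the ATP read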
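Luminescence from cellular ATP indicates surviving trophozoites (100 cells/well) following 48 hrs anaerobic compound treatment at 37 deg C; signal develops 15-30 min at room temperature.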
DRD3 antagonist = qHTS of D3 Dopamine Receptor Antagonist: qHTS. D(3) dopamine receptor (Homo sapiens), P35462. AID 652054, 2013. 360,000 compounds, 2.5% hits. D3R cells, DiscoveRx beta-arrestin luminescence, antagonist mode; active compounds read low. max response, negative = inhibition, %; in the data active means max response below about -50%; inconclusive means no clear call, values can overlap the other calls
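Cells plated overnight at 1500 cells/well, then exposed to library compounds with dopamine controls for 90 minutes at 37 degrees C. DiscoveRx reagent added for 30–60 minutes at room temperature; luminescence read, quantitative HTS format.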
D3 ag = qHTS of D3 Dopamine Receptor Agonist: qHTS; D(3) dopamine receptor (Homo sapiens), P35462; D3R DiscoveRx beta-arrestin cells, luminescence, 90 min; max activation, %; 410,000 compounds, 0.58% hits; AID 652048, 2013; in the data active means max activation above about 30%
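Agonist mode: compounds and dopamine controls were applied to plated cells for 90 min at 37 degrees C after an overnight attachment at 1500 cells/well. Luminescent read-out followed 30 - 60 minutes at room temperature with DiscoveRx detection reagent.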
B2AR arrestin = qHTS assay of beta-arrestin-biased ligands of beta2-adrenergic receptor | Beta-2 adrenergic receptor (Homo sapiens), P07550 | beta-arrestin recruitment to beta2AR, cell-based reporter | Potency, µM (highest dose often 46.1 µM), actives largely listed as activators | 330,000 compounds, 0.02% hits | AID 492947, 2010; active means well fitted activation curve with a large enough effect; inconclusive means small, poorly fitted or top-dose-only effect; further: nearly all actives have a fitted effect of over 65% in size
Target sequence (P07550 whole entry, looked up): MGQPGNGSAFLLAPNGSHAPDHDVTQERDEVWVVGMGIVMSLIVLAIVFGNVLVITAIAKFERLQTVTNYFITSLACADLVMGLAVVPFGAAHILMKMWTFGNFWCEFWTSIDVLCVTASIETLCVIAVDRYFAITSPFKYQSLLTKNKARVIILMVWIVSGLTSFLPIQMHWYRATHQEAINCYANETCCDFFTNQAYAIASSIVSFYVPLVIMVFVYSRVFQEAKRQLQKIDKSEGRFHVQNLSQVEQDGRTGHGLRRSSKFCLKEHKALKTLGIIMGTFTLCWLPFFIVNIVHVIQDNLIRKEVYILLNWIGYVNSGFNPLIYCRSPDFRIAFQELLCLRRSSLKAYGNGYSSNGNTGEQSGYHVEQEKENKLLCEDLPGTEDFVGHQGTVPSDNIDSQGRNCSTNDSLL
Large screens that a line does not name were inactive; ! = repeats disagree.

O=C(NC1CCN(Cc2ccccc2)CC1)c1[nH]c(C(F)(F)F)nc1-c1ccccc1	DRD3 antagonist -85.4! (no result: Giardia kill, B2AR arrestin)
CCc1ccccc1NC(=S)NC1CC2CCC(C1)N2Cc1ccco1 (stereo not drawn)	DRD3 antagonist -53.3
CCCCCCCCCn1c2c(c(=N)c3c1CCC3)CCC2	DRD3 antagonist -56
CCN1CCN(C(=O)c2ccc(CSc3ccc(C)cc3)cc2)CC1	DRD3 antagonist -53
Cc1ccc(C)c(OCCCNC2CCCC2)c1C	DRD3 antagonist -73
COc1cccc(C(=O)NC2CCCN(C3Cc4ccccc4C3)C2)c1OC (stereo not drawn)	DRD3 antagonist -93
CCOC(=O)C1CCN(C(=O)c2nn(-c3ccc(OC)c(Cl)c3)c(=O)c3c2c2ccccc2n3C)CC1	none (no result: Giardia kill, DRD3 antagonist, B2AR arrestin)
O=C(OCn1ncc(Cl)c(Cl)c1=O)c1cccc(C(F)(F)F)c1	DRD3 antagonist -71
CCCCC(=O)OCC(=O)[C@]1(O)Cc2c(O)c3c(c(O)c2[C@@H](O[C@H]2C[C@H](NC(=O)C(F)(F)F)[C@H](O)[C@H](C)O2)C1)C(=O)c1c(OC)cccc1C3=O	none (no result: Giardia kill, DRD3 antagonist, B2AR arrestin)
CCCN(CCC)c1ncnc2c1cnn2-c1ccc(OC)cc1	D3 ag 33.7
O=c1oc2ccccc2c(Nc2cccc(O)c2)c1[N+](=O)[O-]	DRD3 antagonist -80.7
CCC(=O)N1CCc2cc(CNS(=O)(=O)c3ccc(Cl)s3)ccc21	none (no result: Giardia kill, DRD3 antagonist, B2AR arrestin)
COc1ccc(N=CC2=C(O)c3ccccc3C2=O)c(OC)c1	Giardia kill inconclusive, DRD3 antagonist -58
O=C(c1[nH]c(C(F)(F)F)nc1-c1ccccc1)N1CCCN(Cc2ccc(F)cc2)CC1	none (no result: Giardia kill, B2AR arrestin)
Cc1nc(N2CCCC2)c2c(C(=O)Nc3cccc(Cl)c3C)c(C)oc2n1	none (no result: Giardia kill, DRD3 antagonist, B2AR arrestin)
CCOC(=O)C1(CCOc2ccccc2)CCN(Cc2cccc(F)c2)CC1	DRD3 antagonist -53
CCOc1cccc(C2C=C(c3ccc4c(c3)OCO4)NC(c3ccc(Cl)cc3)N2)c1O (stereo not drawn)	none (no result: DRD3 antagonist, D3 ag, B2AR arrestin)
Cc1cc(-c2csc(N)n2)c(C)n1CCc1ccccc1	D3 ag 32
CCc1ccccc1NC(=S)NC1CC2CCC(C1)N2Cc1ccc(F)cc1 (stereo not drawn)	DRD3 antagonist -89.8
CCN(CC)CCOC(=O)c1ccc(NC(=O)CCCN2C(=O)/C(=C\c3cccs3)SC2=S)cc1	DRD3 antagonist -109
CCOC(=O)c1sc2nc(C)nc(NCCc3ccccn3)c2c1C	none
CCC1Oc2ccc(C)cc2N(CC(=O)NCCCN2CCN(Cc3ccccc3)CC2)C1=O (stereo not drawn)	DRD3 antagonist -75
CC(=O)N1Cc2cc(C(=O)NCC(F)(F)F)nc(-c3cccc(-c4cc5ccccc5o4)c3)c2[C@@H]1CCO	D3 ag 55 (no result: Giardia kill, B2AR arrestin)
O=S(=O)(c1ccc(F)cc1)c1snnc1-c1ccccc1	none
O=C(CSc1ccc2nc(-c3ccccc3)cn2n1)Nc1ccccc1	none (no result: Giardia kill, DRD3 antagonist, B2AR arrestin)
COc1ccc(C2CC(c3ccccc3)Oc3cc(OC)ccc32)cc1 (stereo not drawn)	none (no result: DRD3 antagonist, D3 ag, B2AR arrestin)
O=C(Nc1ccccc1F)c1ccc(CN2CCc3ccccc3C2)cc1	none
Cn1c(C(=O)Nc2ccc(OC(F)(F)F)cc2)cc2c(=O)n3ccccc3nc21	none (no result: Giardia kill, DRD3 antagonist, B2AR arrestin)
O=C(CC1NCCc2ccccc21)Nc1ccc(Cl)cc1 (stereo not drawn)	DRD3 antagonist -87
COc1ccccc1N(CC(N)=O)S(=O)(=O)c1ccc(C)cc1	DRD3 antagonist -76
CCCCCOc1ccc(C(=O)N(Cc2ccco2)C2CCS(=O)(=O)C2)cc1 (stereo not drawn)	D3 ag 30
O=c1c2ccccc2nc(-c2ccco2)n1Cc1ccccc1	none (no result: B2AR arrestin)
COc1ccccc1C(=O)NC1=NC(c2ccc(Br)cc2)CC(=O)N1 (stereo not drawn)	none (no result: Giardia kill, DRD3 antagonist, B2AR arrestin)
COc1cc(NS(=O)(=O)c2ccc3c(c2)CCN3S(C)(=O)=O)cc(OC)c1	none (no result: Giardia kill, DRD3 antagonist, B2AR arrestin)
Cc1noc(C)c1S(=O)(=O)N(CC(=O)Nc1ccc(F)cc1F)c1ccc(C(C)C)cc1	none (no result: Giardia kill, DRD3 antagonist, B2AR arrestin)
COc1cccc2c1cc1c(=O)n(CC(=O)NCc3ccc(C)o3)nc(C)n12	none (no result: Giardia kill, DRD3 antagonist, B2AR arrestin)
COc1cc(C(=O)NC(=S)NNC(=O)c2ccc3c(c2)OCO3)cc(OC)c1OC	D3 ag 30.2
c1ccc(CCNc2nc(-c3ccccc3)cs2)cc1	none (no result: Giardia kill, DRD3 antagonist, B2AR arrestin)
C[C@@H]1CN([C@@H](C)CO)C(=O)c2cc(Br)cnc2O[C@H]1CN(C)Cc1cccnc1	none (no result: Giardia kill, B2AR arrestin)
COc1ccc(CCN2C(=O)CN(C3CCCCCC3)C(=O)C2c2ccc(Cl)cc2)cc1OC (stereo not drawn)	none (no result: Giardia kill, DRD3 antagonist, B2AR arrestin)
CN(CC(=O)NCC1COc2ccccc2O1)S(=O)(=O)c1ccc(Cl)cc1 (stereo not drawn)	none
COC(=O)c1cc(O)cc(OC)c1C(=O)c1c(O)cc(C)cc1O	D3 ag 30
COc1ccc(OC)c(NS(=O)(=O)c2ccc(-c3cc(C)no3)s2)c1	none (no result: Giardia kill, DRD3 antagonist, B2AR arrestin)
CCOc1ccccc1CN1CCCC(C(=O)c2ccc(OC)c(OC)c2)C1 (stereo not drawn)	DRD3 antagonist -50.8
O=c1oc(-c2ccco2)nc2ccccc12	DRD3 antagonist -57

Assay outcomes from PubChem BioAssay.
